One test concerns the target Furin (Homo sapiens) (UniProt P09958). The experiment in a line: Furin counterscreen qHTS for Zika virus inhibitors (AID 1347149). Further: nearly all actives have a fitted effect of over 70% in size. Further: potency means the concentration at half of the fitted maximal effect. In a few lines:
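Fluorogenic cleavage of BOC-RVRR-AMC (2 microM final, Km ~15 µM) was monitored (ex 340, em 450 nm) at 37C after 15 min RT preincubation of 5 nM furin with compounds in HEPES pH 7.0 buffer with CaCl2 and Triton X-100. Percent inhibition was fitted to a 4-parameter Hill curve.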

A short description of test [1]: Vero cells viability qHTS for Zika virus inhibitors (AID 1347167). In a few lines:
(§1)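 Counter-screen for cytotoxicity of hits from NS2B-NS3 protease qHTS. Overnight-attached cells (2.5 x 10^5 cells/mL, DMEM/4% FBS) were dosed in titration, incubated 24 to 48 hours, then assayed by CellTiter Glo.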

A short description of test [2]: HepG2 cells viability qHTS for Zika virus inhibitors (AID 1347168). The procedure, abridged: as §1
The nature of test [3]: Tertiary RLuc qRT-PCR qHTS assay for Zika virus inhibitors (AID 1347169). Further: nearly all actives have a fitted effect of over 55% in size. Further: potency means the concentration at half of the fitted maximal effect. The procedure, abridged:
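Vero, 1,000 cells/well, o/n 37 C; cpd pinned in DMSO; ZIKV-RLuc Cambodian, MOI 1-2, 48-72 h 37 C; live-cell RLuc substrate, lum read at 1-1.5 h.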

The test system of test [4] is Zika virus NS2B-NS3 protease (unlinked). The experiment in a line: Optimization of GU AMC qHTS for Zika virus inhibitors: Unlinked NS2B-NS3 protease assay (AID 1347151). Further: nearly all actives have a fitted effect of over 80% in size. Further: potency means the concentration at half of the fitted maximal effect. In a few lines: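 Unlinked protease (25 nM final); buffer 10 mM Tris-HCl pH 8.0 + 0.01% Tween 20; AMC substrate; 15 min RT, dark; Δfluorescence normalized to no-inhibitor/no-enzyme controls; 4-parameter Hill fit.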

Test [5] relates to Zika virus NS2B-NS3 protease. The experiment in a line: Primary screen GU AMC qHTS for Zika virus inhibitors (AID 1347154). Further: nearly all actives have a fitted effect of over 70% in size. Further: potency means the concentration at half of the fitted maximal effect. The procedure, abridged:
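Unlinked Zika NS2B hydrophilic domain/NS3 protease domain noncovalent complex (25 nM final) in 10 mM Tris-HCl pH 8.0, 0.01% Tween 20, with AMC peptide substrate. Fluorescence (ex 340, em 450 nm) change over 15 min, room temperature; percent inhibition fitted to 4-parameter Hill equation.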

Test [6] addresses Lysine-specific demethylase 5B (Homo sapiens) (UniProt Q9UGL1). The experiment in a line: Optimization screen for KDM5B Histone Demethylases FDH coupled qHTS against the LOPAC library (AID 1347166). In a few lines: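 KDM5BDeltaAP (200nM final) preincubated 10 min with compound, then 12.5uM H3K4Me3, 25uM a-ketoglutarate, ascorbate, Fe(II), NAD+ and FDH added; 50mM HEPES pH 7.5, 0.01% Tween-20. NADH fluorescence (340/450 nm) change over 30 min, room temperature.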

In test [7] the test system is Zika virus NS2B-NS3 protease (linked construct). The experiment in a line: Confirmatory screen NINDS AMC qHTS for Zika virus inhibitors (AID 1347152). Further: nearly all actives have a fitted effect of over 70% in size. Further: potency means the concentration at half of the fitted maximal effect. In a few lines: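 Enzyme (1 nM, linked construct) was preincubated with compound for 15 minutes at room temperature in 10 mM Tris-HCl pH 8.0 with 0.01% Tween 20. Bz-Nle-Lys-Arg-Arg-AMC was then added to 10 microM, and AMC fluorescence was recorded immediately and after 15 minutes.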

Test [8] can be described thus: Confirmatory screen NINDS Rhodamine qHTS for Zika virus inhibitors (AID 1347161). Further: nearly all actives have a fitted effect of over 60% in size. Further: potency means the concentration at half of the fitted maximal effect. In a few lines:
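Purified NS2B-NS3 protease with the NS2B hydrophilic domain joined by a flexible linker (25 nM) in 10 mM Tris-HCl pH 8.0, 0.01% Tween 20, preincubated 15 min at RT with compound; Rhodamine110 peptide substrate 1.5 µM; fluorescence change over 15 min; 4-parameter Hill fit.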

In test [9] the target is N-terminal Xaa-Pro-Lys N-methyltransferase 1 (Homo sapiens) (UniProt Q9BV86). In words: qHTS Assay for Inhibitors of N-terminal methyltransferase 1 (NTMT1): LOPAC validation of the NTMT1 SAHH-coupled ThioGlo3 Assay (AID 1347143). Further: nearly all actives have a fitted effect of over 70% in size. Further: potency means the concentration at half of the fitted maximal effect. The procedure, abridged: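 Fluorescence read-out (excitation 340nm, emission 450nm) of SAH-derived thiol, measured via SAHH coupling and ThioGlo3, taken immediately and after a 30 min room-temperature reaction, then normalized to the background read. Enzyme: NTMT1 at 125nM; cofactor SAM 100uM in the added reagent.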

Test [10] in a line: Confirmatory screen GU Rhodamine qHTS for Zika virus inhibitors qHTS (AID 1347157). To be noted: purified enzyme assay, Rhodamine110 substrate fluorescence, 15 min. The procedure, abridged: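 Unlinked NS2B/NS3, 25 nM; Rhod110 peptide, 1.5 microM; compounds, up to 114 microM. Reaction run 15 min at RT in 10 mM Tris-HCl pH 8.0, 0.01% Tween 20; kinetic fluorescence change fitted with a 4-parameter Hill model.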

Test [11] concerns Zika virus NS2B-NS3 protease (linked). The experiment in a line: 384 well plate NINDS AMC confirmatory qHTS for Zika virus inhibitors (AID 1347163). Further: potency means the concentration at half of the fitted maximal effect; nearly all actives have a fitted effect of over 50% in size. To be noted: Recombinant NS2B-NS3 protease, Ac-VKTGKR-AMC fluorescence. In a few lines:
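Linked NS2B-NS3 protease (final 5 nM, 30 nM or 60 nM) was preincubated with compounds (final up to 1 mM) for ~15 minutes. Ac-VKTGKR-AMC substrate (final 30 microM) then reacted for 25 minutes at room temperature in the dark. Fluorescence (ex 355/em 460 nm) was normalized to no-enzyme and no-inhibitor controls.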

Test [12] has as its system Zika virus NS2B-NS3 protease (linked construct). The experiment in a line: 384 well plate NINDS Rhodamine confirmatory qHTS for Zika virus inhibitors (AID 1347164).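 Further: fluorescence from protease cleavage of Ac-LKRR-rhodamine 110 substrate; nearly all actives have a fitted effect of over 65% in size.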 Further: potency means the concentration at half of the fitted maximal effect. The procedure, abridged:
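Enzyme (final 5/30/60 nM) + cpd (DMSO), ~15 min; add Ac-LKRR-Rd 10 microM final; 25 min RT, dark; FI ex 485/em 538; normalized to no-enzyme, no-inhibitor ctrls; aprotinin intraplate ctrl.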

The test system of test [13] is Zika virus NS2B-NS3 protease (unlinked complex). The experiment in a line: Confirmatory screen GU AMC qHTS for Zika virus inhibitors (AID 1347153). Further: nearly all actives have a fitted effect of over 70% in size. In a few lines: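 Compounds were preincubated 15 min at room temperature with 25 nM noncovalent NS2B-NS3 protease at pH 8.0; AMC substrate added at 10 microM and 15-min fluorescence gain (340/450 nm) converted to percent inhibition, fitted 4-parameter.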

Test [14] is described as follows: ZIKV-mCherry secondary qHTS for Zika virus inhibitors (AID 1347158). Further: top concentration of the series differs between compounds. The procedure, abridged:
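Vero, 5,000 cells/well, o/n 37 °C; cpd pin-transferred in DMSO; ZIKV-mCherry MOI 1, 48-72 h 37 °C; 32% PFA stock fix, Hoechst; imaged 10x DAPI/mCherry; mCherry+ threshold 450 RFU; % infection.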

For test [15], the system named is Zika virus NS2B-NS3 protease (unlinked complex). The experiment in a line: Primary screen GU Rhodamine qHTS for Zika virus inhibitors: Unlinked NS2B-NS3 protease assay (AID 1347159). Further: nearly all actives have a fitted effect of over 60% in size. Further: potency means the concentration at half of the fitted maximal effect. In a few lines: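 Percent inhibition derives from the 15-min fluorescence change (ex 480, em 540 nm), normalized to no-enzyme and no-inhibitor wells. Reactions contained 25 nM NS2B-NS3 complex and 1.5 microM substrate in 10 mM Tris-HCl pH 8.0.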

Test [16] relates to Zika virus NS2B-NS3 protease (linked construct). The experiment in a line: Primary screen NINDS Rhodamine qHTS for Zika virus inhibitors (AID 1347160). Further: nearly all actives have a fitted effect of over 55% in size. Further: potency means the concentration at half of the fitted maximal effect. The procedure, abridged:
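In 10 mM Tris-HCl pH 8.0 containing 0.01% Tween 20, linked NS2B-NS3 protease (25 nM final) is exposed to test compounds for 15 min. Cleavage of 1.5 microM Rhodamine110 substrate is tracked by fluorescence over 15 min.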

The text below walks through data of PubChem BioAssay (NCATS).

Several values for one entry are separate records, joined by “and”; a condition that tells them apart may be missing. Equal values may be shown once. Inconclusive results are not listed. Activity calls are given as the source filed them. The call rests on the fitted dose curve; in most records, active means well fitted curve in the direction sought with a large enough effect; inconclusive means small, poorly fitted or top-dose-only effect, or another doubt; inactive means no such curve, though single readings can be large; an effect the other way counts as inactive or inconclusive.

Chain of Furin (Homo sapiens) (P09958 whole entry, looked up): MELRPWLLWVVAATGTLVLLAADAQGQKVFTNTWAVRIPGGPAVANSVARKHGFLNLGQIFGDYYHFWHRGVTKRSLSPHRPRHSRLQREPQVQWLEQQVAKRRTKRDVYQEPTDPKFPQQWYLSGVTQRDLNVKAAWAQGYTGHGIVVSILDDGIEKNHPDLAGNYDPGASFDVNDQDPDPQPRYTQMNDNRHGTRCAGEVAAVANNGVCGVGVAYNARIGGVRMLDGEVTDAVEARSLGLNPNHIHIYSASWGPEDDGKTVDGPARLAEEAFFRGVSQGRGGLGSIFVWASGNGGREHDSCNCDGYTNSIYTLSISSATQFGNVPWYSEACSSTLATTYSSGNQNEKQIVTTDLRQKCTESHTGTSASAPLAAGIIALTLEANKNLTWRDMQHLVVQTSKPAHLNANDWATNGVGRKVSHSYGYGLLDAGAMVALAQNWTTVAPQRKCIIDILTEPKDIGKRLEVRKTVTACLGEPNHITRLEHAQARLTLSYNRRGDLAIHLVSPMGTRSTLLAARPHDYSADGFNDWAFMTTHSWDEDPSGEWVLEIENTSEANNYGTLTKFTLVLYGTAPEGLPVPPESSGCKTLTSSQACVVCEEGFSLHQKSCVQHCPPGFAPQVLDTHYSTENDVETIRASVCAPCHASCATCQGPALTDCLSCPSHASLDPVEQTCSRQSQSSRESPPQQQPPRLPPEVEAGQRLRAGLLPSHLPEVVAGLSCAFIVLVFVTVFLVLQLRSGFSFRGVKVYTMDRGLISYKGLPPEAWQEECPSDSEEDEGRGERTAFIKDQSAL
Chain of N-terminal Xaa-Pro-Lys N-methyltransferase 1 (Homo sapiens) (Q9BV86 whole entry, looked up): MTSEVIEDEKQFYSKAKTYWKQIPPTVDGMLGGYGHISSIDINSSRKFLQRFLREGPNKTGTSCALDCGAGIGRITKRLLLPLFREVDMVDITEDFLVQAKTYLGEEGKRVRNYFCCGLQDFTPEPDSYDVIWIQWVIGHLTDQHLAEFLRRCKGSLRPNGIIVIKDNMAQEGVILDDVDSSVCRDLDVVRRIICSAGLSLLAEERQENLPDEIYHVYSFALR
Chain of Lysine-specific demethylase 5B (Homo sapiens) (Q9UGL1 whole entry, looked up): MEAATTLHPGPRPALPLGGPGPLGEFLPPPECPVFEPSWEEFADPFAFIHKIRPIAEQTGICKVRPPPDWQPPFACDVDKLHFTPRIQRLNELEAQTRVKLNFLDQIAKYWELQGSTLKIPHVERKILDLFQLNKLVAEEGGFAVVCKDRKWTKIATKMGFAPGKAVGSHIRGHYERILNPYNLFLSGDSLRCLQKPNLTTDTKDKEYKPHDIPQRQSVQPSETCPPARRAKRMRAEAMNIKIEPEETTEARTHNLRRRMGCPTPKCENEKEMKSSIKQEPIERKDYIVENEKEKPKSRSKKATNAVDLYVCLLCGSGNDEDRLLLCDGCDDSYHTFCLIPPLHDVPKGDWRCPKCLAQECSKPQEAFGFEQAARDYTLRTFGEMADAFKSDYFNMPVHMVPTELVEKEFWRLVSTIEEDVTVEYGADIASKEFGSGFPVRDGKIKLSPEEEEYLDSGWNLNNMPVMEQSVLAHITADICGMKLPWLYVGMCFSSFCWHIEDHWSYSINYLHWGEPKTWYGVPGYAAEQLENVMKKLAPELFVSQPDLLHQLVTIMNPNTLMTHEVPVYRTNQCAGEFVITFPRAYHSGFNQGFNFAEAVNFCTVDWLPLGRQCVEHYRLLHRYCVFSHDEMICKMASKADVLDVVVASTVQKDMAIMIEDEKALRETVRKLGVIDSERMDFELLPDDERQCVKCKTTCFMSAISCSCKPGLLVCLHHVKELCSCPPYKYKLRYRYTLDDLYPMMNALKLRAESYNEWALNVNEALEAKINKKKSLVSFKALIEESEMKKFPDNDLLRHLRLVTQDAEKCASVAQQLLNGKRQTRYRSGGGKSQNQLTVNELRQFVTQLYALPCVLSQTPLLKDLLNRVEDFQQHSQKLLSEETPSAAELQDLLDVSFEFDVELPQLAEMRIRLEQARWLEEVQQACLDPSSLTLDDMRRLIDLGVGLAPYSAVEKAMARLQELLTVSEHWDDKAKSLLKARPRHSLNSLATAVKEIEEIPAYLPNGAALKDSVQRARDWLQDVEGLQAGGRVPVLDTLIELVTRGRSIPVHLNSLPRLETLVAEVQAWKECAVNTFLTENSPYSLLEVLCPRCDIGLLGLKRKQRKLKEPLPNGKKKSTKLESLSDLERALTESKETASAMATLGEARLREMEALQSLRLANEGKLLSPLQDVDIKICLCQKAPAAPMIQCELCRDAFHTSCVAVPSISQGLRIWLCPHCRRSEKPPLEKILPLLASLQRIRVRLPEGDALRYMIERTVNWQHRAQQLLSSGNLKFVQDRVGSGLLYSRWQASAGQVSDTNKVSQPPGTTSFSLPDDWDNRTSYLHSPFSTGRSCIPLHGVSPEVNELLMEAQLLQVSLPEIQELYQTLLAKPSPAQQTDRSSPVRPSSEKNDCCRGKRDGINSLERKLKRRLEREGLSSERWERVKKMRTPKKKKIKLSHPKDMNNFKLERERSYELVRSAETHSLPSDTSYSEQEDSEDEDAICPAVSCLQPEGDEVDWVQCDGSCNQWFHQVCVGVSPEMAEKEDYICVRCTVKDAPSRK

As to `C[C@@H]1O[C@@H](O[C@H]2C[C@@H](O)[C@]3(CO)[C@H]4[C@H](O)C[C@]5(C)[C@@H](C6=CC(=O)OC6)CC[C@]5(O)[C@@H]4CC[C@]3(O)C2)[C@H](O)[C@H](O)[C@H]1O`, the Potency result with Furin (Homo sapiens) was “inactive”. Also, the compound was called inactive in test [1] and in test [2]. Besides, in [3], the Potency is 117 nM (active) and 58.7 nM (active).
Consider `C[C@H]1O[C@@H](O[C@H]2[C@@H](O)C[C@H](O[C@H]3[C@@H](O)C[C@H](O[C@H]4CC[C@@]5(C)[C@H](CC[C@@H]6[C@@H]5CC[C@]5(C)[C@@H](C7=CC(=O)OC7)CC[C@]65O)C4)O[C@@H]3C)O[C@@H]2C)C[C@H](O)[C@@H]1O`, for which the Potency result in the test with Furin (Homo sapiens) is “inactive”. In addition, in test [1], the call was inactive. Also, the Potency in test [3] is 107 nM (active).
Regarding `CC(C)=CCOc1c2occc2cc2ccc(=O)oc12`, the Potency result in test [4] and in test [5] was “inactive” throughout. In addition, the compound was classed as inactive in test [6].
Consider `C=CCN1CC[C@]23c4c5ccc(O)c4O[C@H]2C(=O)CC[C@@]3(O)[C@H]1C5`, for which the Potency result in test [5] is “inactive”.
On to `CN(C)CCN(C)CCc1ccc(Cl)c(Cl)c1`, for which the Potency result in test [5] was “inactive”.
Take `CCOC(=O)C1(c2ccccc2)CCN(CCC(C#N)(c2ccccc2)c2ccccc2)CC1`: the Potency result in test [5] is “inactive”.
As to `Cc1ccc(-c2nc3ccc(C)cn3c2CC(=O)N(C)C)cc1`, the values for the Potency (in the test with Furin (Homo sapiens); in test [7]; in [5]) were 8.55 µM (active), 27.1 µM (active) and 31.6 µM (active), respectively. Besides, the Potency result in [8] and in test [3] was “inactive” in each case. Also, the compound was classed as inactive in [1] and in [2].
For the compound `CC1=C2C[C@@H]3[C@@H](CC=C4C[C@@H](O)CC[C@@]43C)[C@@H]2CC[C@]12O[C@H]1C[C@H](C)CN[C@H]1[C@H]2C`, the Potency result in test [5] was “inactive”.
For the compound `N#CC(C#N)=Cc1ccc(O)c(O)c1`, the Potency in test [9] was 56.2 µM (active). Moreover, the Potency result in [5] is “inactive”.
In the case of `CCCN1CCC[C@@H]2Cc3[nH]ncc3C[C@H]21`, the Potency entry in [9], in test [4] and in test [5] was “inactive” each time. Besides, the call in test [6] was inactive.
As to `N[C@@H](Cc1ccc(Oc2cc(I)c(O)c(I)c2)c(I)c1)C(=O)O`, the Potency with Furin (Homo sapiens) was 30.4 µM (active); in [10], 6.31 µM (active); in test [8], 11.2 µM (active) and 4.94 µM (active); in test [11], 50.1 µM (active). For the same compound, the Potency result in test [12] and in test [3] was “inactive” each time. For the same compound, the compound was called inactive in test [1] and in test [2].
For the compound `CN1C(=S)CN=C(c2ccccc2)c2cc(Cl)ccc21`, in test [5], the Potency result is “inactive”.
With `CN(C)CCc1ccc(O)cc1`, the Potency entry in test [5] is “inactive”.
With `O=c1oc2ccccc2c(O)c1C(CC(O)c1ccc(-c2ccc(Br)cc2)cc1)c1ccccc1` (stereo unspecified), the Potency with Furin (Homo sapiens) was 26.4 µM (active); in test [5], 14.1 µM (active); in [10], 7.94 µM (active); in test [8] it was 3.16 µM (active); in [11], 31.6 µM (active); in [12], 6.31 µM (active).
As for `CN1C[C@H](CNC(=O)OCc2ccccc2)C[C@@H]2c3cccc4c3c(cn4C)C[C@H]21`, the Potency in [4] was 23.8 µM (active). Also, the Potency entry in test [7], in [13], in [5], in [8] and in test [3] was “inactive” each time. Further, the outcome in test [1] and in [2] was inactive.
With `CCCC1CCCCN1` (stereo unspecified), the Potency result in test [5] was “inactive”.
Regarding `C[C@]12C/C(=C/O)C(=O)C[C@@H]1CC[C@@H]1[C@@H]2CC[C@@]2(C)[C@H]1CC[C@]2(C)O`, the Potency entry in [5] is “inactive”.
On to `O=C(O)C(=O)c1cn(Cc2ccccc2)c2ccc(-c3ccc(OC(F)(F)F)cc3)cc12`, for which the Potency is 7.84 µM (active) in test [7]; 9.61 µM (active) in test [13]; 6.07 µM (active) in test [5]; 1.24 µM (active) and 1.56 µM (active) in test [10]; 1.58 µM (active) in test [15]; 2.51 µM (active) in [16]. The Potency was 1.24 µM (active) and 1.75 µM (active) in test [8]; 11.2 µM (active) in test [11]; 12.6 µM (active) and 3.16 µM (active) in test [12]. The outcome in test [14], in test [1] and in [2] was inactive.
As to `Oc1ccccc1-c1ccccc1`, the Potency entry in test [5] was “inactive”.
The same measure, in the same setting: with `CC(C)(C)NCC(O)c1cc(Cl)c(N)c(Cl)c1` (stereo unspecified) the entry was “inactive”; with `CC(C)(N)Cc1ccc(Cl)cc1`, “inactive”.
Consider `COc1ccccc1N1CCNCC1`, for which the Potency entry in test [9], in [4] and in [5] was “inactive” throughout. In addition, the compound was classed as inactive in [6].
Consider `CC1OC(C)OC(C)O1` (stereo unspecified), for which the Potency entry in [5] is “inactive”.
Regarding `COC[C@H]1OC(=O)c2coc3c2[C@@]1(C)C1=C(C3=O)C2CCC(=O)[C@@]2(C)C[C@H]1OC(C)=O` (stereo partly specified), the Potency entry in [4], in [5], in test [15] and in test [16] was “inactive” in each case. For the same compound, the compound was classed as inactive in test [6].
With `Cc1ncc(CNC(=O)N(CCCl)N=O)c(N)n1`, the Potency result in test [4] and in test [5] was “inactive” throughout. Also, the compound was classed as inactive in test [6].
